Seven sequences from article PMC4081100, “A DNA-binding-site landscape and regulatory network analysis for NAC transcription factors in Arabidopsis thaliana” can be followed below.

Experiment in all cases: universal protein binding microarray (PBM); transcription factors of Arabidopsis thaliana; high values mean tight binding
What all share (conditions): protein: recombinant; tags: GST; chain copies: 2; dsDNA, one strand shown

One experiment has as its target T1, GST-ANAC092(1-176) (Arabidopsis thaliana, UniProt Q9FKA0 1-176).
T1 sequence: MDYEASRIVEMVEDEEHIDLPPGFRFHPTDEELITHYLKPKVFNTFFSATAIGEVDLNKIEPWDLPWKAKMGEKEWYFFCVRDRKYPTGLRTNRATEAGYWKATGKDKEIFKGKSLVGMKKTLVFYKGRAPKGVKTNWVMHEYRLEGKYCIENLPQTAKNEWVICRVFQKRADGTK
An outline of the steps: (§1)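 For zinc-finger proteins, zinc acetate was added while GST-tagged NAC-domain, full-length or DNA-binding-domain proteins were induced in cells. Purification used glutathione–Sepharose 4B, and quantification used A280 or anti-GST western blot. Custom all-10-mer Agilent 4 × 180K arrays, made double-stranded by primer extension, each received a protein at 200 to 500 nM final in duplicate. Scoring covered gapped and ungapped 8-mers, with binding given as the normalised enrichment score (E-score).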

The target of another experiment is GST-NTL6(1-168) (Arabidopsis thaliana, UniProt Q9SCK6 1-168). An outline of the steps:
as §1

For the next experiment, the target named is T2, GST-ANAC019 NAC domain (Arabidopsis thaliana, UniProt Q9C932 14-162).
T2 sequence: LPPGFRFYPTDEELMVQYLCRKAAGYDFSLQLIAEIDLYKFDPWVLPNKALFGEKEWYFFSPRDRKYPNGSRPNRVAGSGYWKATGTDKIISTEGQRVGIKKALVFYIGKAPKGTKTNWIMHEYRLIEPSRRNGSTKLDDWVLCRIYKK
The method, boiled down: as §1

The next experiment deals with T3, GST-ANAC055(1-171) (Arabidopsis thaliana, UniProt Q9LDY8 1-171).
T3 sequence: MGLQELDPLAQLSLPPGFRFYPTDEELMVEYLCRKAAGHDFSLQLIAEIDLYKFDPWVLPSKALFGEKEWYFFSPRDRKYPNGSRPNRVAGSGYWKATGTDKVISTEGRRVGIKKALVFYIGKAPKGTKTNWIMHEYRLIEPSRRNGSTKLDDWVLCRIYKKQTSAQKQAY
The method, boiled down: as §1

The next experiment has as its target T4, GST-ATAF1 NAC domain (Arabidopsis thaliana, UniProt Q39013 7-158).
T4 sequence: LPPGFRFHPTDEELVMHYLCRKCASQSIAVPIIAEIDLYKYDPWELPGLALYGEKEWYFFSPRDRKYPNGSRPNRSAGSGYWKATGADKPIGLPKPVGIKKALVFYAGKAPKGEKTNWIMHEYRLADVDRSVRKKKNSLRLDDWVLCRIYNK
The method, boiled down:
as §1

Experiment [1] addresses T5, GST-ANAC092(1-285) full length (Arabidopsis thaliana, UniProt Q9FKA0 1-285).
T5 sequence: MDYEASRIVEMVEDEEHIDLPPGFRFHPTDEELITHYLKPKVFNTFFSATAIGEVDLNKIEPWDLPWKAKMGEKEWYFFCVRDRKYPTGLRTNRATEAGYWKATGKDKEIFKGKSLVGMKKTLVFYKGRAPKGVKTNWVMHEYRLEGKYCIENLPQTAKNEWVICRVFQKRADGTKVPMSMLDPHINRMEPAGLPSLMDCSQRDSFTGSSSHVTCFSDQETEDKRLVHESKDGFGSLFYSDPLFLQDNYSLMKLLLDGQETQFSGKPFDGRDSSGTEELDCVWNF
An outline of the steps:
as §1

A further experiment concerns the target T6, GST-NAP(1-166) (Arabidopsis thaliana, UniProt O49255 1-166).
T6 sequence: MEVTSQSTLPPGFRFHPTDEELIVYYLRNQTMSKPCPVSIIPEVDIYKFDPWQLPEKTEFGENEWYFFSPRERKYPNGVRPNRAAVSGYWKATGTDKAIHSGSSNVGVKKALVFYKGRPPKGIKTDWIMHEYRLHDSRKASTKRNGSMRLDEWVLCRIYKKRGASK
The method, boiled down: as §1

The target in the next experiment is T7, GST-NST2(1-184) (Arabidopsis thaliana, UniProt Q9M274 1-184).
T7 sequence: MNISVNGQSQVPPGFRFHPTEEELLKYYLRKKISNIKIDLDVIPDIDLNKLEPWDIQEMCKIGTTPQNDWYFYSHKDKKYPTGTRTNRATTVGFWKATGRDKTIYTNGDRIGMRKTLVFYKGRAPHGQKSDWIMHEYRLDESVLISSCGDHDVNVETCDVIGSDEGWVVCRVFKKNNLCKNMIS
The method, boiled down: as §1

In a further experiment the target is T8, GST-NTL8 NAC domain (Arabidopsis thaliana, UniProt Q9XIN7 14-156).
T8 sequence: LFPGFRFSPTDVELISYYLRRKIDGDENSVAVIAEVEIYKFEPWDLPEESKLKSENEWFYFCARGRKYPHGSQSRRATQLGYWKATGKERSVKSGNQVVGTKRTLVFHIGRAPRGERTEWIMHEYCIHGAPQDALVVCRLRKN
An outline of the steps:
as §1

Another experiment deals with T9, GST-SND1(1-203) (Arabidopsis thaliana, UniProt Q9LPI7 1-203).
T9 sequence: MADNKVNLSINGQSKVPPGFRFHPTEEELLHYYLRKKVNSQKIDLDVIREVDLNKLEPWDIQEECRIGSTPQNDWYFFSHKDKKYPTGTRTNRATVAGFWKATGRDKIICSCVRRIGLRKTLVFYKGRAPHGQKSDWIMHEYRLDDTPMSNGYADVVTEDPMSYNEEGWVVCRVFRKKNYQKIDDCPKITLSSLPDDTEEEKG
An outline of the steps: as §1

Another experiment deals with T10, GST-VND3 NAC domain (Arabidopsis thaliana, UniProt Q9FH59 12-162).
T10 sequence: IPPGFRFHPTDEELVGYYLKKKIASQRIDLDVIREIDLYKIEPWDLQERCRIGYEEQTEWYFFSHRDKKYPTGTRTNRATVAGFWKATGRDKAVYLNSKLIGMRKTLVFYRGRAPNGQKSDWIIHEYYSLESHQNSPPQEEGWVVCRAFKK
The method, boiled down:
as §1

Another experiment has as its target T11, GST-VND7 NAC domain (Arabidopsis thaliana, UniProt Q9C8W9 9-158).
T11 sequence: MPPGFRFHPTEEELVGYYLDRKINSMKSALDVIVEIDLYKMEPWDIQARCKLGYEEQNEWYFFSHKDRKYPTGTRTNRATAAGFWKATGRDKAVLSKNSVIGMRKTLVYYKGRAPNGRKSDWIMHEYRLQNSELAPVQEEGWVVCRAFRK
An outline of the steps: as §1

GST-NTL6(1-168), sequence (Q9SCK6 1-168): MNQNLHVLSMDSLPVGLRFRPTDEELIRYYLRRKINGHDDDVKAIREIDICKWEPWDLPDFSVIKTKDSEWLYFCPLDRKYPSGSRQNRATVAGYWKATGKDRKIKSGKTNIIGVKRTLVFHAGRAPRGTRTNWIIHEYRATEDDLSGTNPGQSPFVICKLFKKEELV

Take AAGGAAAT: the binding signal turned out to be 0.191 E-score with GST-ANAC092(1-176); 0.384 E-score in the experiment with GST-NTL6(1-168); 0.147 E-score with GST-ANAC019 NAC domain; 0.0899 E-score with GST-ANAC055(1-171); 0.122 E-score with GST-ATAF1 NAC domain; 0.163 E-score in [1]. Also, the binding signal in the experiment with GST-NAP(1-166) is 0.06 E-score; with GST-NST2(1-184), 0.15 E-score; in the experiment with GST-NTL8 NAC domain, 0.466 E-score; with GST-SND1(1-203), 0.258 E-score; with GST-VND3 NAC domain, 0.144 E-score; in the experiment with GST-VND7 NAC domain, 0.0723 E-score.
Take GAAGTAAA: the binding signal is 0.214 E-score in the experiment with GST-ANAC092(1-176); 0.409 E-score with GST-NTL6(1-168); 0.0501 E-score in the experiment with GST-ANAC019 NAC domain; 0.107 E-score with GST-ANAC055(1-171); 0.211 E-score in the experiment with GST-ATAF1 NAC domain; 0.305 E-score in experiment [1]. In addition, the binding signal in the experiment with GST-NST2(1-184) is 0.224 E-score; with GST-NTL8 NAC domain, 0.222 E-score; with GST-SND1(1-203), 0.329 E-score; with GST-VND3 NAC domain, 0.179 E-score; in the experiment with GST-VND7 NAC domain, 0.18 E-score.
For TTACGCAA, the binding signal was 0.484 E-score with GST-ANAC092(1-176); 0.18 E-score in the experiment with GST-NTL6(1-168); 0.447 E-score in the experiment with GST-ANAC019 NAC domain; 0.335 E-score in the experiment with GST-ANAC055(1-171); 0.375 E-score with GST-ATAF1 NAC domain; 0.484 E-score in experiment [1]. Further, the binding signal with GST-NAP(1-166) worked out at 0.442 E-score; with GST-NST2(1-184) it was 0.437 E-score; with GST-NTL8 NAC domain, 0.18 E-score; in the experiment with GST-SND1(1-203) it was 0.495 E-score; with GST-VND3 NAC domain, 0.457 E-score; with GST-VND7 NAC domain, 0.468 E-score.
As to CCACGCAA, the binding signal worked out at 0.472 E-score with GST-ANAC092(1-176); 0.116 E-score with GST-NTL6(1-168); 0.383 E-score with GST-ANAC019 NAC domain; 0.363 E-score with GST-ANAC055(1-171); 0.235 E-score with GST-ATAF1 NAC domain; 0.474 E-score in experiment [1]. Further, the binding signal in the experiment with GST-NAP(1-166) is 0.305 E-score; in the experiment with GST-NST2(1-184), 0.348 E-score; with GST-NTL8 NAC domain it was 0.0836 E-score; in the experiment with GST-SND1(1-203) it was 0.41 E-score; with GST-VND3 NAC domain, 0.354 E-score; with GST-VND7 NAC domain, 0.337 E-score.
Take CTTACGCA: the binding signal with GST-ANAC092(1-176) was determined as 0.359 E-score; with GST-NTL6(1-168), 0.0871 E-score; in the experiment with GST-ANAC019 NAC domain, 0.265 E-score; with GST-ANAC055(1-171), 0.199 E-score; with GST-ATAF1 NAC domain it was 0.187 E-score; in experiment [1], 0.389 E-score. Also, the binding signal is 0.243 E-score in the experiment with GST-NAP(1-166); 0.278 E-score in the experiment with GST-NST2(1-184); 0.111 E-score in the experiment with GST-NTL8 NAC domain; 0.429 E-score in the experiment with GST-SND1(1-203); 0.255 E-score in the experiment with GST-VND3 NAC domain; 0.295 E-score in the experiment with GST-VND7 NAC domain.
As to TACGCCAA, the binding signal in the experiment with GST-ANAC092(1-176) was 0.413 E-score; with GST-NTL6(1-168), 0.0645 E-score; with GST-ANAC019 NAC domain it was 0.0981 E-score; in the experiment with GST-ANAC055(1-171), 0.172 E-score; in the experiment with GST-ATAF1 NAC domain, 0.309 E-score; in experiment [1], 0.439 E-score. Further, the binding signal in the experiment with GST-NST2(1-184) turned out to be 0.251 E-score; with GST-NTL8 NAC domain it was 0.0846 E-score; with GST-SND1(1-203) it was 0.454 E-score; in the experiment with GST-VND3 NAC domain, 0.171 E-score; in the experiment with GST-VND7 NAC domain, 0.244 E-score.
Take CCACGTAA: the binding signal turned out to be 0.359 E-score with GST-ANAC092(1-176); 0.0826 E-score with GST-NTL6(1-168); 0.432 E-score in the experiment with GST-ANAC019 NAC domain; 0.37 E-score in the experiment with GST-ANAC055(1-171); 0.306 E-score with GST-ATAF1 NAC domain; 0.393 E-score in experiment [1]. Also, the binding signal with GST-NAP(1-166) came to 0.308 E-score; with GST-NST2(1-184), 0.157 E-score; in the experiment with GST-NTL8 NAC domain, 0.167 E-score; with GST-SND1(1-203), 0.0962 E-score; with GST-VND3 NAC domain, 0.326 E-score; with GST-VND7 NAC domain it was 0.341 E-score.
